Structures are written as SMILES. The whole screen tested about 360,000 compounds, of which about 680 (0.19%) were called active. This is one part of a sample in which actives are shown more often than they occur. No stated cut-off is given here; in the data, active means inhibition above about 25%; inactive means the rest.

For this test, the target named is Arf-GAP with SH3 domain, ANK repeat and PH domain-containing protein 1 (Homo sapiens) (UniProt Q9ULH1). Description: inhibitors of human ASAP1 ArfGAP activity, primary screen, biochemical, fluorescence polarization (AID 624377).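 Further: 0% = vehicle with enzyme and substrate and 100% = no enzyme.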 The note with it: ASAP1-stimulated ARF1 GTP hydrolysis, GDP FP detection; at 16.5 µM; stronger effect = higher value. A general note: Polarisation of emitted light reports the rotation of a fluorescent probe.
Arf-GAP with SH3 domain, ANK repeat and PH domain-containing protein 1 (Homo sapiens), sequence (Q9ULH1 325-724 limits assumed): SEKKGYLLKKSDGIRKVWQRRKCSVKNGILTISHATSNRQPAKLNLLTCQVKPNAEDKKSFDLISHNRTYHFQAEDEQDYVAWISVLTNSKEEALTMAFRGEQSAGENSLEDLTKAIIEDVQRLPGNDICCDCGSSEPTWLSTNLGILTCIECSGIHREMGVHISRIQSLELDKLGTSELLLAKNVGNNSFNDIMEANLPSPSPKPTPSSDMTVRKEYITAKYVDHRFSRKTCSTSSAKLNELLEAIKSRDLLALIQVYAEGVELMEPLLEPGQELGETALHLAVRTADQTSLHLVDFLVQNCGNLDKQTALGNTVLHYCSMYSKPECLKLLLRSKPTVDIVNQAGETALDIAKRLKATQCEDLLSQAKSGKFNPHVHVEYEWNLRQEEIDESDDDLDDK
As usually defined, the inhibition is the relative decrease from the control value, in per cent. On to `COc1ccc(CCNC(=O)c2ccc3c(c2)NC(=O)C(N2CCOCC2)S3)cc1OC` (centres undefined), for which the inhibition was -5.91% (inactive). `COC(=O)c1cc2c(c3c4cc(F)ccc4n(S(=O)(=O)c4ccccc4)c13)C(=O)N(Cc1ccccc1OC)C2`: the inhibition is -0.6% (inactive). With `COC(=O)c1cc2c(c3c4ccccc4n(S(=O)(=O)c4cccc(C)c4)c13)C(=O)N(Cc1ccccc1)C2`, the inhibition was -7.05% (inactive). Then `CC(C)CNc1cccc2c1S(=O)(=O)N[C@H](CC(C)C)CO2`, with 14.4% (inactive); and `COC(=O)C1=C(C)N(Cc2ccccc2C(F)(F)F)C(=NCc2ccc(C(F)(F)F)cc2)NC1c1ccc(F)cc1` (centres undefined), with 8.73% (inactive). `Cc1ccc(C)c(CN2CCC(CNC(=O)C3CCCN(c4ncnc5c4nc4n5CCCCC4)C3)CC2)c1` (centres undefined): the inhibition was -4.48% (inactive). To `OCCNCCOc1ccc(Cl)c(Cl)c1` belongs -8.06% (inactive); to `Nc1ncnc2c1ncn2[C@@H]1O[C@H](C(=O)N[C@@H](CCc2ccccc2)C(=O)N2CCCN(Cc3cccs3)CC2)[C@@H](O)[C@H]1O`, -0.42% (inactive); to `O=C(NCc1ccccc1)[C@H]1CCCN1C(=O)[C@H]1CCCN1C(=O)c1cc(F)cc(F)c1`, 5.35% (inactive). To `c1ccc(-c2cc(-c3nnc4sc(-c5ccccn5)nn34)[nH]n2)cc1` belongs 28.1% (active); to `CN1C(=O)C2CC(O)C(SC3CC4C(=O)N(C)C(=O)C4CC3O)CC2C1=O` (centres undefined), -4.75% (inactive). With `O=S1(=O)c2ccc(Br)cc2-n2nncc2CN1Cc1cccc(Cl)c1`, the inhibition was -4.19% (inactive). Then `COc1cc(/C=N/Nc2nn3cnnc3c3ccccc23)cc(OC)c1OC`, with 27.1% (active); and `COc1ccc(C2=CN(Cc3ccccc3)C(c3ccc(OC)cc3)CC2=O)cc1` (centres undefined), with 12.3% (inactive). To `CCN1CCN(CCNC(=O)c2ccc3c(c2)NC(=O)/C(=C\c2ccc(OC)c(OC)c2)S3)CC1` belongs 25.9% (active). Regarding `Cc1cc2c(nc1C)CCCN2C`, the inhibition was -12% (inactive). Then `CC(C)(C)C(c1nc2ccccc2[nH]1)n1c(Cc2csc3ccccc23)nc2ccccc21` (centres undefined), with 0.61% (inactive). To `CCOC(=O)CNC(=O)N(C)[C@H]1C[C@H]2c3[nH]c4c(-c5ccc6c(c5)OCO6)cccc4c3CCN2C(=O)[C@H]1[C@H](C)O` belongs -4.88% (inactive); to `CCn1c2ccccc2c2cc(NC(=O)C/C(C)=N/NC(=O)c3ccccc3N)ccc21`, 27% (active); to `CC(=NNC(=O)c1ccncc1)c1ccc(Cl)c(Cl)c1`, -23.7% (inactive).

On to `CN1CCCc2nc(-c3ccccc3)ccc21`, for which the inhibition is 1.42% (inactive). Then `Cc1noc(C)c1NC(=O)Nc1ccc2c(c1)C(=O)N([C@H](C)CO)C[C@H](C)[C@H](CN(C)Cc1ccncc1)OCCCC[C@@H](C)O2`, with 3.29% (inactive); and `COc1ccccc1C(=O)N1O[C@]23C=C[C@]14C[C@@H](O)CC[C@]4(C)C2CC[C@]1(C)[C@@H]([C@H](C)/C=C/[C@H](C)C(C)C)CC[C@H]13` (some centres undefined), with 6.77% (inactive). With `Cc1cc2nc3c(=O)[nH]c(=O)nc-3n(C[C@H](O)[C@H](O)[C@H](O)CO)c2cc1C`, the inhibition is 0.24% (inactive). On to `COC(=O)[C@]12C[C@H](CC(=O)NCCCCc3ccccc3)C(=O)N(Cc3ccc4c(c3)OCO4)C1=C[C@H](C(C)(C)C)O[C@@H]2C`, for which the inhibition was -6.7% (inactive). To `COC(=O)[C@H](CC(C)C)NS(=O)(=O)c1c(F)cccc1F` belongs 0.11% (inactive); to `CN1C(=O)C(Br)(Br)CC1c1cccnc1` (centres undefined), 2.71% (inactive). For the compound `O=S1(=O)c2c(cccc2N2CCCC2)O[C@H](COCc2ccccc2)CN1C1CC1`, the inhibition is -12.9% (inactive). `COCCNc1nc(Nc2ccccc2Cl)c2sc(-c3ccccc3)cc2n1`: the inhibition is 13.4% (inactive). To `Cc1ccc2nc(-c3ccc(CN4CCC(n5cc(-c6ccccc6)[nH]c5=O)CC4)cc3)c(-c3ccccc3)nc2c1` belongs 9.24% (inactive); to `CCc1ccc(C2=CC(=O)CC(C)(C)C2=O)cc1`, -7.16% (inactive).

`Nc1c(-c2cccc(Cl)c2)cnn1-c1cccc([N+](=O)[O-])c1`: the inhibition was 3.08% (inactive). Consider `O=C(NC1=CC(=O)c2ccccc2C1=O)c1ccccc1`, for which the inhibition was 26.4% (active). On to `O=C1Nc2ccccc2C1=NN=Cc1ccco1`, for which the inhibition is 1.27% (inactive). As for `OCCNc1nc(Nc2ccc(Cl)c(Cl)c2)nc2ccccc12`, the inhibition is 26% (active).

Regarding `COc1ccc(-n2nnnc2SCC(=O)c2ccc(OC)c(OC)c2)cc1`, the inhibition is 27.3% (active).

In the case of `COc1ccc(C(CNC(=O)c2ccc(S(=O)(=O)Nc3ccccc3C)cc2)N2CCOCC2)cc1` (centres undefined), the inhibition was 1.23% (inactive). On to `CCOC(=O)c1ccc(NC(=O)c2c(NCc3ccccc3)[nH]c(=O)[nH]c2=O)cc1`, for which the inhibition is -2.85% (inactive). As to `CC1CCCN(c2cccc3c2S(=O)(=O)N(Cc2ccc(F)cc2)[C@@H](C)[C@H](c2ccccc2)O3)C1` (some centres undefined), the inhibition is 0.02% (inactive). `CCOC(=O)C1CSCCS(=O)(=O)N1Cc1ccc(Cl)cc1` (centres undefined): the inhibition is 1.02% (inactive).

As for `CC1(C)OC(=O)C2=C(CC(CCc3ccccc3)OC2c2ccc(Cl)cc2)O1` (centres undefined), the inhibition was 0.87% (inactive).

For the compound `COc1ccc(-c2ccc3c(n2)CCCN3S(=O)(=O)c2ccc(C)cc2)cc1`, the inhibition was -10.4% (inactive). Take `NC(=O)c1ncn([C@@H]2O[C@H](C(=O)O)[C@@H](O)[C@H]2O)n1`: the inhibition was -8.9% (inactive). Then `CCOC(=O)C1=C(C(=O)OCC)C2N(Cc3ccc(C#N)cc3)c3ccccc3[C@@]23C[C@@H](C(=O)OC)N(S(=O)(=O)c2ccc(F)cc2)C3=N1` (some centres undefined), with 12.3% (inactive). To `CC(C)[C@@H](C)/C=C/[C@@H](C)[C@H]1CC[C@@H]2[C@]1(C)CCC1[C@]23C=C[C@]2(C[C@@H](O)CC[C@]12C)N(c1ccc([N+](=O)[O-])cn1)O3` (some centres undefined) belongs 7.77% (inactive); to `CC(=NNC(N)=O)c1ccc(Cl)c(-n2cccc2)c1`, 7.66% (inactive); to `O=S(=O)(c1cccs1)N1CCCc2nc(-c3ccc(Br)cc3)ccc21`, 0.45% (inactive). For `CC(C)(C)c1ccc(S(=O)(=O)NCC2CCN(C(=O)C(=O)c3cc4ccccc4o3)CC2)cc1`, the inhibition is -6.17% (inactive). To `CCOC(=O)Cn1c2c(n(-c3ccc(F)cc3)c1=O)C=C(c1ccccc1)[C@@H](C)C(C(=O)N(C)C1CCCCC1)=C2` belongs -1.25% (inactive). For `C=CCNc1nc(N)c(C(=C(C#N)C#N)c2ccccc2)s1`, the inhibition was 29.1% (active). To `C=CC1=CCN(S(=O)(=O)C(C)(C)C)[C@@H]1CCO` belongs -14.4% (inactive); to `C=CCN1C(=O)N(Cc2ccccc2)c2ccccc2S1(=O)=O`, 10.9% (inactive). Then `CC(=O)Nc1cc(-c2ccc(N3CCN(C)CC3)cc2)cn2c(-c3cccc(C(=O)N(C)C)c3)cnc12`, with 40.6% (active); and `OC(c1ccccc1)(c1ccccc1)C1CCN(CCCOc2ccc(-c3ccsc3)cc2)CC1`, with 13.7% (inactive). Take `Cc1ccc(C(=O)Nc2c(-c3ccccc3)[nH][nH]c2=O)cc1`: the inhibition was -5.65% (inactive). For `Cc1ccc2nc(SCC(=O)N3CCN(c4ccccc4)CC3)nc(=O)n2c1`, the inhibition is 14.1% (inactive). Then `CC(C)(C)n1nc(C2CC2)c(Br)c1NC(=O)c1ccccc1F`, with -0.45% (inactive); and `Nc1ncnc2c1ncn2[C@@H]1O[C@H](C(=O)N[C@@H](CCc2ccccc2)C(=O)NCC(=O)N2CCOCC2)[C@@H](O)[C@H]1O`, with -8.44% (inactive). On to `COC(=O)c1c(-c2ccc(OC)cc2)c2c(c3c4cc(OC)ccc4n(S(=O)(=O)c4ccc(F)cc4)c13)C(=O)N(C)C2`, for which the inhibition is -0.62% (inactive). To `Cc1cccc(-n2ncc(Cl)c(Cl)c2=O)c1` belongs 24.7% (active); to `Cc1ccc2nc(SCC(=O)Nc3cccc4ccccc34)nc(=O)n2c1`, 16.5% (inactive); to `CCC(=C/c1sc2ccc3ccccc3c2[n+]1C)/C=C1\Sc2ccc3ccccc3c2N1C`, 41.1% (active). Regarding `CCCCCCCCN1C(=O)[C@@H](CC(=O)N2CCN(C(=O)OCC)CC2)C[C@@]2(C(=O)OC)C1=C[C@H](C1CCCC1)O[C@@H]2C`, the inhibition is -6.71% (inactive). Turning to `Nc1nc2c(ncn2[C@@H]2O[C@H](C(=O)N[C@@H](Cc3ccccc3)C(=O)NCc3ccccc3)[C@@H](O)[C@H]2O)c(=O)[nH]1`, the inhibition is 1.52% (inactive). With `COC(=O)C1=C(C)N(Cc2ccccc2C(F)(F)F)C(=NCc2ccc(OC)cc2)NC1c1cccc(C(F)(F)F)c1` (centres undefined), the inhibition was -0.5% (inactive). Take `Nc1ccn([C@@H]2O[C@H](C(=O)N[C@H]3CCCCNC3=O)[C@@H](O)[C@H]2O)c(=O)n1`: the inhibition was -4.12% (inactive).

Take `Cc1ccc2nc(SCC(=O)N3CC(C)OC(C)C3)nc(=O)n2c1` (centres undefined): the inhibition is 40.7% (active). On to `COc1cccc(CNC(=O)[C@H]2CCCN2C(=O)[C@H]2CCCN2C(=O)c2ccc(F)cc2)c1`, for which the inhibition is -1.31% (inactive).

`Nc1[nH]c(C(=O)c2ccccc2)c(-c2ccc(Cl)cc2Cl)c1C(=O)c1ccccc1`: the inhibition was 1.42% (inactive).

Take `OCCNc1nc2ccccc2n1-c1ncnc2sc3c(c12)CCC3`: the inhibition was 1.46% (inactive). In the case of `COC(=O)[C@]1(Cc2ccccc2)NC=C(C(=O)c2ccccc2)[C@@H]1c1cccc(OC)c1`, the inhibition is -16.7% (inactive). Turning to `CCCCCCCCN1C(=O)[C@@H](CC(=O)NCc2ccc(C)o2)C[C@@]2(C(=O)OC)C1=C[C@H](C(C)(C)C)O[C@@H]2C`, the inhibition was -18.4% (inactive). Then `COC(=O)C1=C(C)NC(=S)NC1c1ccc(OC)cc1` (centres undefined), with 3.47% (inactive).

In the case of `C[C@H](O)[C@@H]1CN2CCc3ccc(-c4ccc5c(c4)OCO5)cc3[C@@H]2C[C@@H]1N(C)C(=O)C1CCCCC1`, the inhibition was -4.95% (inactive).
